PubChem BioAssay (NCATS)
Results filed as inconclusive are left out. Values without a mark were called inactive. The source made the active and inactive calls. Calls follow the shape of the dose curve; as a rule, active = well fitted inhibition curve with a large enough effect; inconclusive = small, poorly fitted or top-dose-only effect; inactive = flat fitted curve, though single readings scatter.

These compounds were tested on Zika virus NS2B-NS3 protease (assay: Primary screen GU AMC qHTS for Zika virus inhibitors (AID 1347154; also: nearly all actives have a fitted effect of over 70% in size;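 as to activity change, negative = inhibition: 0% = no-inhibitor control and -100% = no-enzyme control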)). Conditions: Zika NS2B-NS3 unlinked protease, AMC fluorogenic substrate; series mostly up to 54.1 µM; activity change, negative = inhibition: at the top concentration.
Procedure, shortened: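 Unlinked Zika NS2B hydrophilic domain/NS3 protease domain noncovalent complex (25 nM final) in 10 mM Tris-HCl pH 8.0, 0.01% Tween 20, with AMC peptide substrate. Fluorescence (ex 340, em 450 nm) change over 15 min, room temperature; percent inhibition fitted to 4-parameter Hill equation.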
Potency is read from the fitted curve at half-maximal effect.

Question: Which “activity change, negative = inhibition” value does the source give for `C=C[C@@H]1CN2CCC1C[C@@H]2C(O)c1ccnc2ccc(OC)cc12` (stereo partly specified) here?
Answer: -20.6%

Question: `O=C1C(CCC(O)c2ccc(F)cc2)C(c2ccc(O)cc2)N1c1ccc(F)cc1` (stereo unspecified) was tested. Which “activity change, negative = inhibition” value did it give?
Answer: -2.64%

Question: How did the “activity change, negative = inhibition” value turn out when `O=C(Nc1cccc(Cl)c1)Nc1ncc(CCNc2ncnc3ccsc23)s1` was run?
Answer: -14.3%

Question: For `Cc1nc(NC(=O)N2CCC[C@@H]2C(N)=O)sc1-c1csc(C(C)(C)C)n1`, which “activity change, negative = inhibition” value is on record?
Answer: 0.125%

Question: With `CN1CCC[C@H]1CCO[C@](C)(c1ccccc1)c1ccc(Cl)cc1` as the compound, how does the “activity change, negative = inhibition” value read?
Answer: 5.68%

Question: With `CC(C)CN(C[C@H](O)[C@H](Cc1ccccc1)NC(=O)O[C@H]1CCOC1)S(=O)(=O)c1ccc(N)cc1` as the compound, how does the “activity change, negative = inhibition” value read?
Answer: -6.29%

Question: `CCOC(=O)[C@H]1O[C@H]1C(=O)N[C@@H](CC(C)C)C(=O)NCCC(C)C` was tested. Which “activity change, negative = inhibition” value did it give?
Answer: -2.43%

Question: For `CN(C)CCN(C)C(=O)c1ccc(NC(=O)Nc2ccc(-c3nc(N4CCOCC4)c4ccn(CC(F)(F)F)c4n3)cc2)cc1`, which “activity change, negative = inhibition” value is on record?
Answer: 7.13%

Question: With `O=C(c1ccc(C=Cc2n[nH]c3ccccc23)cc1)N1CCNCC1` as the compound, how does the Potency read?
Answer: 7.64 µM (active)

Question: Which “activity change, negative = inhibition” value does the source give for `O=C(c1ccc(F)c(F)c1Nc1ccc(I)cc1F)N1CC(O)([C@H]2CCCCN2)C1` here?
Answer: 17.6%

Question: How did the “activity change, negative = inhibition” value turn out when `C[C@]12CCC3=C4CCC(=O)C=C4CC[C@@H]3[C@H]1CC[C@@]2(O)CC#N` was run?
Answer: 7.19%

Question: With `O=C(O)C1=CO[C@@H](O[C@@H]2O[C@H](CO)[C@H](O)[C@H](O)[C@H]2O)[C@@H]2C(CO)=CC[C@H]12` as the compound, how does the “activity change, negative = inhibition” value read?
Answer: 8.14%

Question: For `Nc1nc(Cl)nc2c1ncn2[C@@H]1O[C@H](CO)[C@@H](O)[C@H]1F`, which “activity change, negative = inhibition” value is on record?
Answer: 6.33%

Question: For `COc1ccc2cc1Oc1ccc(cc1)C[C@H]1c3cc(c(OC)cc3CCN1C)Oc1c(OC)c(OC)cc3c1[C@H](C2)N(C)CC3`, which Potency is on record?
Answer: inactive

Question: For `CCC[C@@H](NC(=O)[C@@H]1[C@H]2CCC[C@@H]2CN1C(=O)[C@@H](NC(=O)[C@@H](NC(=O)c1cnccn1)C1CCCCC1)C(C)(C)C)C(=O)C(=O)NC1CC1`, which “activity change, negative = inhibition” value is on record?
Answer: -0.0698%

Question: With `Cc1ccc(NC(=O)c2cccc(N(C)C)c2)cc1NC(=O)c1ccc(O)cc1` as the compound, how does the Potency read?
Answer: inactive

Question: `Cc1cc(CS(=O)(=O)c2ccccc2)cc(OCc2ccc(CN3CCC[C@H]3CO)cc2)c1` was tested. Which “activity change, negative = inhibition” value did it give?
Answer: 8.76%

Question: `COc1ccc(-c2cc(=O)c3c(O)cc(O[C@@H]4O[C@H](CO[C@@H]5O[C@@H](C)[C@H](O)[C@@H](O)[C@@H]5O)[C@@H](O)[C@H](O)[C@@H]4O)cc3o2)cc1O` was tested. Which “activity change, negative = inhibition” value did it give?
Answer: 6.81%

Question: Which “activity change, negative = inhibition” value does the source give for `CO[C@H]1O[C@@H]2O[C@@]3(C)CC[C@@H]4[C@@H](C)CC[C@@H]([C@H]1C)[C@@]24OO3` here?
Answer: 6.37%

Question: `CNC1[C@H](O)C(O[C@@H]2C(O)C(O[C@H]3O[C@H]([C@@H](C)NC)CC[C@H]3N)[C@@H](N)C[C@H]2N)OC[C@]1(C)O` (stereo partly specified) was tested. Which “activity change, negative = inhibition” value did it give?
Answer: -4.25%

Question: With `CC(C)CN(C[C@@H](O)[C@H](Cc1ccccc1)NC(=O)O[C@H]1CO[C@H]2OCC[C@H]21)S(=O)(=O)c1ccc(N)cc1` as the compound, how does the “activity change, negative = inhibition” value read?
Answer: -6.5%

Question: How did the “activity change, negative = inhibition” value turn out when `Cc1ccc(NC(=O)c2ccc(CN3CCN(C)CC3)cc2)cc1Nc1nc(-c2cccnc2)cs1` was run?
Answer: 14.2%

Question: `CCCCN(CCCC)CC(O)c1cc(Cl)cc2c1-c1ccc(Cl)cc1C2=Cc1ccc(Cl)cc1` (stereo unspecified) was tested. Which “activity change, negative = inhibition” value did it give?
Answer: 11.3%

Question: Which “activity change, negative = inhibition” value does the source give for `CCNC(=O)[C@H]1O[C@@H](n2cnc3c(N)nc(NCCc4ccc(CCC(=O)O)cc4)nc32)[C@H](O)[C@H]1O` here?
Answer: -0.653%

Question: With `CCC[C@H](Nc1nc(-c2ccc(NC(=O)NCC)c(OC)c2)ncc1C)c1cccnc1` as the compound, how does the “activity change, negative = inhibition” value read?
Answer: 16.7%

Question: `CN1N=C(N)c2cn([C@@H]3O[C@H](COP(=O)(O)O)[C@@H](O)[C@@H]3O)c3ncnc1c23` was tested. Which “activity change, negative = inhibition” value did it give?
Answer: -6.6%

Question: For `C#C[C@]1(O)CC[C@H]2[C@H]3CCc4cc(OC)ccc4[C@H]3CC[C@@]21C`, which “activity change, negative = inhibition” value is on record?
Answer: -6.99%

Question: Which “activity change, negative = inhibition” value does the source give for `COc1cc(CNC(=O)CCCCC=CC(C)C)ccc1O` here?
Answer: -17.1%

Question: For `COc1cc(N2CCN(C)CC2)ccc1Nc1nc(N)c(C(=O)c2c(Cl)cccc2Cl)s1`, which “activity change, negative = inhibition” value is on record?
Answer: 1.09%

Question: For `OCCn1cc(-c2ccc3c(c2)CCC3=NO)c(-c2ccncc2)n1`, which “activity change, negative = inhibition” value is on record?
Answer: -1.09%

Question: Which “activity change, negative = inhibition” value does the source give for `CN1CC(=O)N2C(Cc3c([nH]c4ccccc34)[C@H]2c2ccc3c(c2)OCO3)C1=O` (stereo partly specified) here?
Answer: -11.5%

Question: With `COc1cc2ncnc(Nc3cc(Br)c(O)c(Br)c3)c2cc1OC` as the compound, how does the “activity change, negative = inhibition” value read?
Answer: -5.36%

Question: How did the “activity change, negative = inhibition” value turn out when `CC(C)C[C@H](NC(=O)c1cc2ccccc2s1)C(=O)N1CCN(C(=O)[C@H](CO)NS(=O)(=O)c2ccc(Cl)cc2Cl)CC1` was run?
Answer: -4.89%

Question: For `CN(C)CCOc1ccc(C(=C(CCCl)c2ccccc2)c2ccccc2)cc1`, which “activity change, negative = inhibition” value is on record?
Answer: 2.7%

Question: How did the “activity change, negative = inhibition” value turn out when `FC(F)(F)c1ccc(C=Cc2nc(COc3ccc(CCCCn4ccnn4)cc3)co2)cc1` was run?
Answer: 10.3%

Question: With `CSc1cccc(Nc2ncc3cc(-c4c(Cl)cccc4Cl)c(=O)n(C)c3n2)c1` as the compound, how does the “activity change, negative = inhibition” value read?
Answer: 2.96%
